Compound activity (PubChem BioAssay)
Only a sample is shown.
aSyn UTR act = Activators working through SNCA 5'UTR binding (MLPCN) | hit rate 7.1% among 300,000 | activity score, % (tested at 7.5 µM), hits read low | AID 1814 | alpha-synuclein 5'UTR reporter, activators screen; in the data active = activity score below about -60%
Each line names hits and unclear results; the compound was inactive in the other large screens.

COC1=C(C)C(O)=C(C(=O)/C=C/c2ccccc2)C(=O)C1(C)C	aSyn UTR act -104
Oc1csc(Cc2nc(-c3ccc(Br)cc3)cs2)n1	aSyn UTR act -291
O=C(Nc1ccccc1N1CCCC1)c1cc2ccccc2o1	aSyn UTR act -252
O=C(Nc1nccs1)c1cc(-c2ccncc2)nc2ccccc12	aSyn UTR act -67
COc1ccc2c(c1)CC/C(=C\Nc1ccc3c(c1)OCO3)C2=O	aSyn UTR act -197
O=C(NC12CC3CC(CC(C3)C1)C2)c1ccc([N+](=O)[O-])o1	aSyn UTR act -200
COCCn1c(C)cc(C(=O)COC(=O)c2cncc(Br)c2)c1C	aSyn UTR act -121.4
CCOC(=O)COn1c(-c2cccc(Cl)c2)nc2ccc([N+](=O)[O-])cc21	aSyn UTR act -192.2
O=S(=O)(c1ccccc1F)N1CCN(c2nc3ccccc3s2)CC1	aSyn UTR act -115.5
COc1ccc(C(=O)Cc2ccc(F)cc2)c(OC)c1	aSyn UTR act -117
C/C(=N\Nc1ccc(C(=O)O)cc1)c1ccc(Cl)s1	aSyn UTR act -87
Cc1ccc(-n2cc3c(=O)n(C)c(=O)n(C)c3c2)cc1C	aSyn UTR act -107.4
O=C(CCS(=O)(=O)c1ccccc1)NC12CC3CC(CC(C3)C1)C2	aSyn UTR act -179
COc1ccc(-c2csc(Nc3ccc(C)cn3)n2)cc1	aSyn UTR act -180
CCn1c(C)cc(O)c(C(=O)Nc2cccc(Cl)c2)c1=O	aSyn UTR act -95.6
CCOc1ccc2c(c1)C(C)=CC(C)(C)N2S(=O)(=O)c1ccc(C)cc1	none
COc1ccc(CN=C2NN=C(c3ccc(Cl)cc3)CS2)cc1	aSyn UTR act -103
COC(=O)c1ccc(NC(=O)c2ccc(C)cc2)o1	aSyn UTR act -75
N#CCCN/N=C(/Cc1nc2ccccc2[nH]1)c1ccc(Cl)cc1	aSyn UTR act -67
CN(C(=O)c1cc(-c2ccccc2)on1)C1CCCCC1	aSyn UTR act -187.8
COc1ccc(-c2noc(-c3cccs3)n2)cc1OC	aSyn UTR act -174.0
CCCOc1ccc(/C(O)=C2/C(=O)C(=O)N(CCCn3ccnc3)C2c2ccco2)cc1 (stereo not given)	aSyn UTR act -68
c1cncc(-c2noc(-c3ccco3)n2)c1	aSyn UTR act -90.5
Clc1ccc(-c2cn3c(n2)SCC3)cc1	aSyn UTR act -186.5
Cc1cccc2sc(NNC(=O)c3ccc(S(=O)(=O)N4CCCC(C)C4)cc3)nc12 (stereo not given)	none
CCn1cc(SCC(=O)N2CCOCC2)c2ccccc21	aSyn UTR act -114
CCN(CC)C(=S)SCC(=O)c1ccc(F)cc1	aSyn UTR act -133.1
CCc1ccc(-n2nc3ccc(NC(=O)c4ccc5c(c4)OCO5)cc3n2)cc1	aSyn UTR act -66
COc1cc(/C=C2\OC(=O)c3c(OC)cccc32)ccc1O	aSyn UTR act -172
O=C(CN1C(=O)c2ccccc2S1(=O)=O)c1ccc(Cl)cc1Cl	none
CC(=O)c1ccc(OCc2cc(C(=O)N3CCC(Oc4ccccc4C)CC3)no2)cc1	aSyn UTR act -182.5
CC(=O)c1sc(NC(=O)c2cc(=O)c3ccccc3o2)nc1C	aSyn UTR act -81.2
CCOC(=O)c1[nH]c2ccccc2c1NC(=S)Nc1cc(C)ccc1C	aSyn UTR act -87.9
CCC1CCC(NC(=O)Nc2cccc(OC)c2)CC1 (stereo not given)	aSyn UTR act -193
Cc1ccc(Oc2nn[nH]n2)cc1	aSyn UTR act -77
O=C(CN1C(=O)CCC1=O)c1ccc(-c2ccccc2)cc1	aSyn UTR act -82
CCCCOc1ccc(C(=O)C(CN2CCOCC2)c2ccccc2)cc1 (stereo not given)	aSyn UTR act -133.7
CC(C)c1cc(C(=O)Nc2cc(Br)ccc2O)no1	aSyn UTR act -290.8
Cc1c(C(=O)Nc2nonc2-c2ccc(F)cc2)oc2ccc(F)cc12	none
Cc1nc(NC(=O)/C=C/c2ccco2)sc1C	aSyn UTR act -199.3
COC(=O)C(C(=O)OC)c1ccc(NC(=O)c2cccc(Cl)c2)cc1	aSyn UTR act -90
COc1ccc(NC(=S)Nc2ccc(N)c([N+](=O)[O-])c2)cc1	aSyn UTR act -144.9
C[C@@H]1C=CC(=O)O[C@@H]1c1ccc(Cl)cc1	aSyn UTR act -194
CC(C)(C)C(=O)/C=C(N)/C=C/c1ccccc1	aSyn UTR act -76
CC(OC(=O)c1ccc2c(c1)OCCO2)C(=O)c1ccccc1 (stereo not given)	aSyn UTR act -133.1
c1ccc2c(c1)oc1c(Nc3ccc4c(c3)OCCO4)ncnc12	aSyn UTR act -142
N#C/C(=C/c1ccc(N2CCCCC2)cc1)c1cccc(F)c1	aSyn UTR act -134.9
O=C(NC(=S)NCCc1ccccc1)c1ccco1	aSyn UTR act -80
C/C(=N\OC(=O)Nc1ccccc1)c1ccc(C)cc1	aSyn UTR act -113.0
CCN(CCO)c1ccc(N=Nc2cc(C)[nH]n2)cc1	none
Cc1ccnc(NC(=S)NC(=O)/C=C/c2ccccc2)c1	aSyn UTR act -68
N/C(=N\OC(=O)c1cccc(F)c1)c1cccc([N+](=O)[O-])c1	aSyn UTR act -104
